Experimental data published in the supplement of paper PMC3334620.
The full ranking holds about 33,000 sequences; the median of “E-score (-0.5 to 0.5)” is about -0.017, and the highest 2% start at about 0.3. The entries come from a sample that favours the highest values as a whole.

The sequences below were run against T1, Sut1 (UniProt P53032) (assay: PBM E-score (8-mer binding enrichment) (E-score (-0.5 to 0.5)); higher = stronger / more preferred TF binding). Conditions: protein concentration: 200 nM; construct: GST-full length.
T1 sequence: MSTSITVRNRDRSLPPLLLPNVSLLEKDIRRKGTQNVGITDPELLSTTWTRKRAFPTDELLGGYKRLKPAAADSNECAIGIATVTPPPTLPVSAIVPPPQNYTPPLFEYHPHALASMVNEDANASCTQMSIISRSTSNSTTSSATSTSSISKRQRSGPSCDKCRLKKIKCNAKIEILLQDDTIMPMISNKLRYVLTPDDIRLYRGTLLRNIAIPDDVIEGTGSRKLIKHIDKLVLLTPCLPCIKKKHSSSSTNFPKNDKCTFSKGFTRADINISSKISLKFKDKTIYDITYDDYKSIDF
Experimental: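 Universal 'all 10-mer' protein binding microarrays (Agilent AMADID 015681) probed with GST-tagged S. cerevisiae TFs (full-length or DBD) made by in vitro transcription/translation (PURExpress), about 100-200 nM. Bound TF was detected with fluorescent anti-GST. Each ungapped 8-mer (which stands for itself and its reverse complement) is scored by the PBM enrichment score (E-score), a modified Wilcoxon-Mann-Whitney statistic from -0.5 to +0.5, computed with the Universal PBM Analysis Suite. Scale: above 0.35 generally sequence-specific binding.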

Row | Sequence | PBM E-score
1 | AAGCAGAG | -0.037
2 | GACTCCTC | 0.0705
3 | CTCATTAA | 0.119
4 | CCTATAAA | -0.0583
5 | AGTATATA | 0.395
6 | CTCCGGAC | 0.473
7 | CATAGGGG | -0.348
8 | GGATCAGA | -0.0639
9 | AGAATCCA | 0.00183
10 | AATATACA | 0.29
11 | AACCGGAC | 0.345
12 | AGCCGTGA | -0.0248
13 | CCGTTCTC | 0.0465
14 | GTGAACCA | 0.00963
15 | TAAACGTA | 0.131
16 | ATTCTCCA | -0.0299
17 | ACAGCGTG | -0.171
18 | AGGAATAC | -3e-05
19 | GTTGGTGA | -0.0399
20 | CAACAGTC | 0.0186
21 | ACTGGATC | -0.0162
22 | ACCTCTCG | -0.047
23 | ATCTTTCG | -0.00103
24 | ATACCGGG | 0.0371
25 | AGACTTGA | 0.0388

Row | Sequence | PBM E-score
26 | CACAAAGG | -0.0165
27 | GAAAACAA | 0.184
28 | TATTCGGA | 0.352
29 | GTAGGAGA | -0.0911
30 | AGTAATAT | 0.312
31 | TGTTTTAA | 0.253
32 | AGCCTACT | -0.134
33 | ACCTTTGG | -0.287
34 | CCGGACTA | 0.48
35 | CCGACACC | -0.0623
36 | ATGTTATG | 0.211
37 | AATTATTA | 0.305
38 | ATAAAAAT | 0.252
39 | ACGTAACT | 0.009
40 | TACGGACA | 0.282
41 | CATCTGCG | -0.0835
42 | GGAGTAAC | 0.258
43 | AAATTTCA | 0.00137
44 | TCGGATAA | 0.318
45 | AGTCCGAT | 0.486
46 | GACTTCGC | 0.0243
47 | CAGTCCGC | 0.196
48 | ATATAAGC | 0.0532
49 | ATGCCGGC | -0.0395
50 | CCGGAAAA | 0.37

Row | Sequence | PBM E-score
51 | CTAACGGA | 0.305
52 | CTACCCAG | -0.18
53 | GAATTATA | 0.335
54 | GCTGAAGA | -0.00656
55 | GAAAAATA | 0.306
56 | GTCCGTCA | 0.253
57 | CAAGGAGA | 0.0606
58 | GCAGGGAA | 0.0261
59 | GTATAAAC | 0.227
60 | GACCGTAA | -0.0628
61 | AACCAGTC | 0.173
62 | AGATGATA | 0.175
63 | ACCATAAC | 0.0292
64 | ATGGCCGG | -0.0767
65 | AAAACAAT | 0.215
66 | TACGGAGA | 0.32
67 | TCTCTGAA | -0.135
68 | ATTTCCGG | 0.325
69 | CCCACTAG | -0.248
70 | CCTCCGGA | 0.374
71 | AACGTCTT | -0.113
72 | CTCCGAAG | 0.457
73 | CCCGGTCC | -0.0342
74 | GATTATAA | 0.154
75 | AAAACTGG | 0.149

Row | Sequence | PBM E-score
76 | CGAACTCG | -0.0661
77 | CTCCGGGA | 0.436
78 | ACTCGGAG | 0.399
79 | GTCCGGTA | 0.373
80 | AGAAATGG | -0.012
81 | GCTCCGCA | 0.227
82 | CAGGAGTA | -0.157
83 | AAGCCATC | 0.0153
84 | AAGCCAGT | -0.176
85 | CGGAAATA | 0.337
86 | GTTATATA | 0.286
87 | ACACCTCG | -0.103
88 | GCGACTTA | -0.106
89 | AAAAAACA | 0.313
90 | ATCGCTGC | -0.111
91 | AAATTACT | 0.234
92 | CGGAAATC | 0.212
93 | ATCACGGA | 0.402
94 | GGCTTACA | 0.0643
95 | ATACGGAA | 0.348
96 | AAGATTCA | 0.137
97 | TGGATAAA | 0.263
98 | CGCATAAG | -0.0216
99 | TATGAGGA | -0.0297
100 | AGCGGTAT | 0.0737

Row | Sequence | PBM E-score
101 | AATGGATC | 0.0349
102 | AAGAACTT | 0.183
103 | CGCCGAGA | 0.0729
104 | CAGGCCTA | -0.108
105 | ACCCTCTA | -0.245
106 | CTCTCGCC | -0.182
107 | CCCGATTC | 0.0897
108 | CGTGGGTC | -0.162
109 | ATCTGGTG | -0.015
110 | GTAATAAA | 0.284
111 | AACCCGAG | 0.0811
112 | AGGGCAGA | -0.348
113 | TTATAAAA | 0.314
114 | CAGTCCCG | -0.0578
115 | GTGGCAGA | -0.253
116 | CCACTCCC | -0.254
117 | TACACGGA | 0.335
118 | ACACTCCG | 0.438
119 | CAATCTCC | 0.312
120 | AAAACTAT | 0.231
121 | AAGCTTAT | 0.0714
122 | GAAACTCC | 0.345
123 | CTCAGCGA | -0.204
124 | AATAAGTC | 0.0835
125 | AATTATAT | 0.212

Row | Sequence | PBM E-score
126 | AAAACAAA | 0.312
127 | AGGAGAGA | -0.0542
128 | AGAATTGG | 0.13
129 | GTCTCGTA | -0.0582
130 | TACCCCGA | 0.324
131 | AATCCGGG | 0.103
132 | AATTCCCT | -0.0468
133 | AGGCGACC | -0.207
134 | GGGAGCTA | -0.176
135 | ATTCCAAG | 0.0681
136 | AGCATACA | 0.187
137 | CTATAACA | 0.0773
138 | CAACCCCC | -0.266
139 | GGACGTAA | -0.136
140 | ACCGAACA | 0.121
141 | GGTTATGA | -0.00868
142 | AGCTAGGC | -0.232
143 | AACTTATA | 0.31
144 | AAAGTCAG | 0.00828
145 | AAATAACT | 0.228
146 | ATGTGCGA | -0.0365
147 | ACACTCGA | -0.106
148 | AATTCCAA | 0.21
149 | GACTAATA | 0.196
150 | AATTGCGT | 0.134

Row | Sequence | PBM E-score
151 | TAGAATAA | 0.207
152 | ACGCGGAG | 0.362
153 | ACGGAATC | 0.252
154 | CGGAGCAA | 0.311
155 | AGAAACCT | 0.149
156 | GACCGGAA | 0.179
157 | CTTACTAC | 0.0954
158 | ATGTTGAA | 0.131
159 | ACTTCTCA | -0.033
160 | GGCCGGAC | 0.302
161 | CGGAATTC | 0.323
162 | CACTAACG | -0.17
163 | ATTTCGAG | 0.164
164 | CGATAAAA | 0.303
165 | AGGCCATG | -0.206
166 | AACGGAGG | -0.0314
167 | CTTCCATA | 0.00613
168 | CAAGAGAA | 0.0231
169 | AATCGCCA | -0.0545
170 | CGACTTGA | 0.06
171 | GTGGATTA | 0.0983
172 | AGTGGCGA | 0.0883
173 | ACTCAATG | 0.104
174 | GGGAGAAC | -0.0542
175 | AGAGCGGA | 0.318

Row | Sequence | PBM E-score
176 | GCTTTGAA | -0.00621
177 | AGGCTCCA | -0.178
178 | AATCCGAT | 0.195
179 | ATATTCAG | 0.04
180 | AGCGTCAT | -0.0756
181 | TACAGGCA | 0.085
182 | ATACAGTG | 0.0667
183 | AAACAAAC | 0.165
184 | CGGGCCCA | -0.109
185 | AGAAATTC | 0.126
186 | CGACTTAC | -0.0195
187 | AGTGGCCA | -0.202
188 | ATGTAGTC | 0.18
189 | AATTAAAG | 0.198
190 | ATTCCCTC | -0.233
191 | AGGTCGGA | 0.316
192 | TAACCGTA | -0.0185
193 | CCGGAAGA | 0.312
194 | AAATTTAG | 0.254
195 | ATTCCAAT | 0.161
196 | CATCTCCC | -0.138
197 | ACCTTCGC | -0.0159
198 | GGACATCC | 0.0309
199 | CATTTGCA | 0.0495
200 | GCGCGTCA | -0.00075

Row | Sequence | PBM E-score
201 | GTAGCAGA | 0.0197
202 | CACCGTAC | 0.0478
203 | ACTCCGTA | 0.478
204 | AGTTTTAT | 0.211
205 | TACTCTCA | 0.0648
206 | AAGCGACC | 0.0829
207 | ATATTATA | 0.249
208 | AATTCGGG | 0.17
209 | ATTTTAGG | 0.113
210 | AGTTTTTG | 0.28
211 | AGAGTTAA | 0.0656
212 | ACCTCAGC | -0.106
213 | ATATTATG | 0.362
214 | GGGAGTAC | -0.064
215 | ATGTGATC | 0.144
216 | AGCAAATC | 0.142
217 | AACTAGAG | 0.0891
218 | CTTACTCA | -0.0535
219 | CAATTATA | 0.164
220 | CCCCGGGG | 0.198
221 | CCACTCCG | 0.444
222 | CTCCGCCC | 0.217
